According to ChEMBL document CHEMBL3988442, “University of Dundee, Small-Polar-MMV Screening Library” (2021):
About 13,000 (27%) of roughly 48,000 compounds showed an effect of 50% or more. Some of the results follow.

These compounds were tested on Wolbachia pipientis (assay: Anti-Wolbachia Cell-Based Screen). Conditions: 5 µM.
Assay type: functional
Set-up: scale not given: in the data most compounds retested in dose-response had high values

Structure (SMILES) | Percent Effect [%]
CCN1C(=O)[C@H]2CN(CC(C)C)C[C@H]2C12CCN(C(=O)NC(C)C)CC2.O=C(O)C(F)(F)F | -7.35
COCCCNC(=O)CN(C)C(C)c1nc(C)no1 (configuration not stated) | 131.6
CNS(=O)(=O)c1cccc(C(C)NCc2cccc(C)c2C)c1 (configuration not stated) | 8.764
CNc1cnc(CC2COCCN(Cc3ccccc3)C2)cn1 (configuration not stated) | 100
COc1cc(N2CCCC(c3ncc[nH]3)C2)ncn1 (configuration not stated) | -14.93
CCN(C)c1ccc(CNS(=O)(=O)CC2CCCO2)cc1F (configuration not stated) | -7.103
COc1ccc2c(ccn2CCC(=O)Nc2nc[nH]n2)c1 | 112.1
Cc1ccnn1CCC(=O)N1CCCC[C@@]2(C)[C@@H]1CCC(=O)N2C | 76.68
COc1cccc([C@H]2CN(C(=O)c3nnc4n3CCCC4)C[C@@H]2N)c1 | -27.9
Cc1cc2n(n1)CC(CNC1CCN(C(=O)C3CC3)CC1)CN2 (configuration not stated) | 1.236
O=C(c1ccsc1)N1C[C@@H]2CCN(C(=O)c3cscn3)[C@@H]2C1 | 98.94
COCCc1ncc(CN2CCC(Oc3ccccc3C)CC2)cn1 | 2.53
CCN(CC)c1ncc(Cl)c(C(=O)NC2CCC(O)CC2)n1 (configuration not stated) | -11
Cc1cnc(N2CC(C(=O)N3CCOCC3)C3(CCOCC3)C2)nc1 (configuration not stated) | -3.796
CCN1CCN(C2CCN(CCOc3ccc(F)cc3)CC2)C1=O | 105.5
OC1(CN2CCCC2)CCCN(Cc2cnc(-c3ccco3)nc2)C1 (configuration not stated) | -19.31
Cc1nc(CN2CCCC(c3nccs3)C2)cs1 (configuration not stated) | 114.8
CCN(CC)[C@@H]1CN(Cc2cnn(C)c2)[C@@H]2COC[C@H]12 | 6.266
O=C(Cc1ccc2c(c1)OCCO2)NC1CCCC1 | -1.576
Cc1ccc(CN2C[C@H]3C[C@H](C(=O)NCc4cccnc4)[C@@H](C2)O3)o1 | -11.22
CN(c1ncc(S(N)(=O)=O)s1)C1CCc2ccccc2C1 (configuration not stated) | 1.957
O=C(NCCc1ccccn1)N1CCSC2(CCCCC2)C1 | 2.458
Cc1cccc(C)c1OC1CN(Cc2cnn(C)c2)C1 | -10.44
Cc1cc(F)c(S(=O)(=O)NCC(C)(C)N)cc1F.Cl | 99.53
Nc1cc(CCC2CN(Cc3cccc(C(=O)O)c3)CCO2)ccn1 (configuration not stated) | 106.3
COC[C@]12COC[C@H]1CN(Cc1ccc3c(c1)OCO3)C2.O=C(O)C(F)(F)F | 110.8

Structure (SMILES) | Percent Effect [%]
Cc1ccccc1N1CCN(C2CCCN(C(=O)CCC(C)C)C2)CC1 (configuration not stated) | -1.858
Cc1cc(C2CCCN2Cc2nc(-c3ccco3)no2)on1 (configuration not stated) | 9.843
CCC(C)(NCC(=O)NC(C)C)c1nccs1 (configuration not stated) | -10.98
Cc1ccc(-c2nc(CN3CCOCS3(=O)=O)c(C)o2)cc1 | -5.038
CCC(OC)C(=O)N1CCc2nc(NC)nc(C(=O)N3CCCC3)c2C1 (configuration not stated) | 0.1298
Cc1noc(C)c1CNC(=O)N1CCC(NS(C)(=O)=O)CC1 | -20.1
CS(=O)(=O)Cc1nc(CN2CCOc3ccccc3C2)cs1 | 2.526
Cc1nc(NC2CCCCC2)cc(C2CCCNC2)n1.Cl (configuration not stated) | 84.03
Cc1ccc(C(C(=O)O)N(C)CCCN2CCOCC2)c(C)c1 (configuration not stated) | -9.259
Cc1cccc(CN2CCC3(CCCN(C(=O)c4ccsc4)C3)C2=O)n1.O=C(O)C(F)(F)F (configuration not stated) | -5.258
CCN(CC)S(=O)(=O)N1CCCC1C(=O)N1CCSCC1 (configuration not stated) | 22.8
COc1cc(NC(=O)NC2CCCC2)ccc1N1CCOC1=O | 8.686
CN(C)CC(=O)N1Cc2nc(C(=O)N3CCCN(C)CC3)oc2C1 | 106
O=C(Nc1ccccc1)NC1CCN(C2CCOC2)CC1 (configuration not stated) | -12.98
CC(C)c1nc(C(=O)N2CCOCC2CC(=O)c2ccco2)cs1 (configuration not stated) | 84.12
Cc1nc2c(c(N3CCC(O)(CN4CCCC4)CC3)n1)CCNCC2 | -22.09
Cc1ccccc1C1(O)CCN(C(=O)CCc2cn3ccccc3n2)C1 (configuration not stated) | -1.584
Cc1nnsc1CN1CC[C@@](O)(C2CCC2)[C@H](C)C1 | -20.69
O=C(CC1CCCCC1)N1C[C@H]2CC[C@@H]1CN(Cc1cccnc1)C2 | -16.08
O=C(Nc1c(N2CCCC2)cccc1N1CCCC1)c1cnsn1 | -3.532
COCCN1CCCC2(CCN(c3ccsc3)C2=O)C1.O=C(O)C(F)(F)F (configuration not stated) | -26.52
Cn1cc(-c2ncc3c(c2C(=O)O)CCN(CC2CC2)C3)cn1.O=C(O)C(F)(F)F.O=C(O)C(F)(F)F | 86.35
CCn1cnnc1C1CCN(C(=O)c2cc3c(s2)CCC3)CC1 | -8.588
Cc1nc2ccccc2nc1CN1CCCCC1Cn1cncn1 (configuration not stated) | -2.917
O=C(O)c1cc(S(=O)(=O)Nc2cnn(C3CCOCC3)c2)ccc1F | 126.6
CCN(Cc1cnc(NCc2ccccc2)nc1)C1CCS(=O)(=O)C1 (configuration not stated) | -2.242

Structure (SMILES) | Percent Effect [%]
CCCc1cc(C(=O)N2C[C@H]3CCC[C@@]3(CO)C2)[nH]n1 | 14.56
CCOc1ccc(C(=O)N2CCCC(c3nccn3C)C2)cc1OCC (configuration not stated) | 100.4
CC(=O)N1[C@H](Cn2cncn2)C[C@@H]2CN(c3ncccn3)CC[C@@H]21 | -1.924
N#CCc1ccc(OCC(=O)NS(=O)(=O)c2ccc(Br)s2)cc1 | -7.056
COCCn1ccnc1-c1[nH]cnc1C | 8.201
c1ccc(-c2cc(CC3(NCc4ncc[nH]4)COC3)no2)cc1 | -5.291
COCCN1CCCC2(CCN(c3ncnc(C)c3C)C2)C1=O (configuration not stated) | -47.68
CCn1cc(NC(=O)c2cccc(OCC(F)(F)F)n2)cn1 | 10.55
c1cc2c(cc1CN1CCN(Cc3noc(C4CC4)n3)CC1)OCO2 | 111.2
COc1cc(OC)cc(C2(O)CCN(Cc3ncc(C)o3)CC2)c1 | 10.39
COCCN1C(=O)CC[C@@H]2[C@H]1CCN2C(=O)C1CCOCC1 | 5.34
COCc1cnc2n1CCN(C(=O)c1cnc3ccccc3c1)C2C (configuration not stated) | -17.18
COc1ccc(CCC(=O)N2CCNCC2C(=O)N2CCOCC2)cc1 (configuration not stated) | 109
O=C1O[C@@H]2CN(Cc3cc4ccccc4o3)C[C@@H]2N1Cc1ccccn1 | 8.786
Cc1cnc(NCc2csc(C(C)C)n2)nc1-c1cnn(C)c1 | 93.26
O=C(c1ccccn1)N1Cc2nccn2CC(COc2cccnc2)C1 (configuration not stated) | -5.974
Cn1cc(CN2CC3(CCN(C(=O)c4ccoc4)C3)C2)cn1 | 3.005
Cc1cccc(CN2CCc3ncnc(NC4CCC4)c3CC2)n1.O=C(O)C(F)(F)F.O=C(O)C(F)(F)F | 78.48
CNC(=O)NC(=O)Cn1cc(-c2ccccc2)cn1 | -1.753
CCOCC(=O)N1CCCn2c(CN3CCCCC3)nnc2C1 | 101.4
Cc1cccc(NC(=O)c2cncc(C3CCNCC3)n2)n1 | 105
O=C(CNC(=O)c1cnc2ccccc2c1O)NCCCn1ccnc1 | 9.933
CC(C)c1nnc2n1CCN(C(=O)CN(C)Cc1ccccc1)C2 | 95.98
CC(=O)c1cccc(OCCCC(=O)N(C)CC(N)=O)c1 | -6.7
O=C(NCCc1cccc(F)c1)NCC(O)c1cccc(F)c1 (configuration not stated) | 4.017
CCN(Cc1nc2c(cnn2C)c(=O)[nH]1)Cc1cccs1 | 17.21

Structure (SMILES) | Percent Effect [%]
CCC(Oc1ccc(N(C)S(C)(=O)=O)cc1)C(=O)NC (configuration not stated) | 9.37
Cn1nc(C(=O)NCc2cccc(Cn3ccnc3)c2)ccc1=O | -21.54
CCc1ccc(CNc2cc(N3CCCC3CO)ncn2)s1 (configuration not stated) | 110.8
COc1ccccc1NCC(=O)NCc1ccc(-c2ccn[nH]2)cc1 | -17.15
Cc1csc(CNC(=O)NCc2ccc3c(c2)OCCO3)n1 | -13.77
Cc1oc2nc[nH]c(=O)c2c1C(=O)N1CCCC(n2cccn2)C1 (configuration not stated) | -6.627
CCN1CCN(S(=O)(=O)c2cc(Cl)c(Cl)cc2C)CC1 | 4.693
Cc1cc(N2Cc3cnc(CC(C)C)nc3C2)nc(N)n1 | -9.889
Cc1cc(CN(CCO)c2ccc(Br)cc2)on1 | -2.085
O=C(c1cc2c(s1)CCC2)N1CCN(c2cnccn2)CC1 | 87.73
CC(Cn1cccn1)NC(=O)N1CCN(Cc2cccs2)CC1 (configuration not stated) | 7.648
O=S(=O)(NCC1(O)CCCC1)c1ccccc1Br | 2.398
COCCN1C(=O)C[C@@H]2[C@H]1CCN2C(=O)COc1ccccc1 | -17.47
Cc1ccc(CN2CCC3(CC2)CN(C(=O)c2cnccn2)CCO3)o1.O=C(O)C(F)(F)F | 98.59
CC(=O)N1CC(=O)N(c2cnn(C)c2)CC12CCN(Cc1ccsc1)C2.O=C(O)C(F)(F)F.O=C(O)C(F)(F)F (configuration not stated) | 4.027
CCn1ccnc1CN1CCN(CCOc2ccccc2OC)CC1 | 1.541
O=C1CC2(CCN(C(=O)c3csc(-c4ccccc4)n3)C2)C(=O)N1 (configuration not stated) | 6.339
CCN(CC)C1CCN(C(=O)c2cc(-n3cccn3)ccc2Cl)CC1 | 93.46
O=C(Nc1cccc(CN2CCOC2=O)c1)N1CCSCC1 | 46.29
CC(NC(=O)N1CCN(CCc2ccccc2)CC1)c1nncn1C (configuration not stated) | -0.7448
Cc1nn(C)c(C)c1C1CCCN1Cc1nc(-c2ccco2)no1 (configuration not stated) | 17.11
Cc1nc(N2CCCC2C(=O)NCc2ccsc2)nc2ccccc12 (configuration not stated) | -0.4338
Cc1nc(C(C)(C)NCc2ncc(C3CC3)o2)sc1C | -9.268
CCc1nccn1CCC(=O)N1C[C@H]2CC[C@@H]1CN(C(=O)N(C)C)C2 | -6.839
